Experimental findings from PubChem BioAssay (EPA / NIEHS) are described below.

The structures appear in SMILES notation. Calls of active or inactive are those of the source. Rule for the calls: active = hit-call score of the fitted dose curve at least 0.9, where 1 is the maximum; inactive = score below 0.9.

The nature of assay [1]: APR_HepG2_CellCycleArrest_24hr: Apredica 24-hour HepG2 Assay for Cell Cycle Arrest (AID 2282905).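 Note: cell cycle arrest scored as ratio of 2N to 4N nuclear DNA content.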 The following applies: imaging, actives raise or lower the signal. In outline:
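After 24 h exposure at 0.39–200 uM in 0.5% DMSO, fixed cells received Hoechst 33342 staining. Imaging quantified per-nucleus DNA content; gain or loss fitted against DMSO controls.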

The nature of assay [2]: APR_HepG2_NuclearSize_24hr: Apredica 24-hour HepG2 Assay for Nuclear Size (AID 2282907). Conditions: high-content imaging, actives raise or lower the signal. In outline: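 Nuclear size from Hoechst 33342-stained, formaldehyde-fixed HepG2 nuclei imaged by high-content microscopy, after 24 h dosing at ten concentrations from 0.39 to 200 uM in 0.5% DMSO; gain or loss relative to DMSO baseline.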

Assay [3] can be described thus: APR_HepG2_CellLoss_24hr: Apredica 24-hour HepG2 Assay for Cell Loss (AID 2282908).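 For AC50: fit in both directions so a hit may be cell loss or gain.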 The following applies: high-content imaging. In outline: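 Nuclei stained with Hoechst 33342 after formaldehyde fixation (3.7%) were imaged at 20x to count cells. Exposure lasted 24 hr, at ten concentrations from 0.39 to 200 uM in duplicate, with 0.5% v/v DMSO. Fit bidirectional, relative to DMSO.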

Assay [4] can be described thus: APR_HepG2_MicrotubuleCSK_24hr: Apredica 24-hour HepG2 Assay for Microtubule CSK Stabilty (AID 2282909). Conditions: HepG2 microtubule cytoskeleton imaging, actives raise or lower the signal. In a few lines: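 Fixed HepG2 cells were stained for alpha-tubulin and imaged after 24 hr exposure to ten concentrations spanning 0.39–200 uM in 0.5% DMSO. Signal change was fitted in both directions relative to DMSO; taxol was the positive control.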

Assay [5] can be described thus: APR_HepG2_MitoticArrest_24hr: Apredica 24-hour HepG2 Assay for Mitotic Arrest (AID 2282910). The following applies: high-content imaging, actives raise or lower the signal. In a few lines:
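HepG2, 24 hr dosing, 0.39–200 uM, 0.5% DMSO final. Formaldehyde-fixed, Triton-permeabilised, anti-phospho-histone H3 plus Hoechst. ArrayScan imaging at 20x; bidirectional fit vs DMSO baseline.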

Assay [6] in a line: APR_HepG2_MitoMembPot_24hr: Apredica 24-hour HepG2 Assay for Mitochondrial Membrane Potential (AID 2282911). The following applies: imaging, actives raise or lower the signal. In outline: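 Mitochondrial dye uptake (MitoTracker Red CMXRos, 250 nM, 30 min pre-fixation) in HepG2 after 24 hr compound exposure, 0.39–200 uM; ArrayScan images at 20x, activity fitted in both directions relative to DMSO.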

The nature of assay [7]: APR_HepG2_MitoMass_24hr: Apredica 24-hour HepG2 Assay for Mitochondrial Mass (AID 2282912). The following applies: high-content imaging, actives raise or lower the signal. In a few lines:
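Endpoint is MitoTracker Red CMXRos (250 nM, 30 min, pre-fixation) intensity from 20x high-content imaging, nuclei located by Hoechst. Human HepG2 cells received ten concentrations from 0.39 to 200 uM in 0.5% DMSO for 24 hr, duplicate wells. Bidirectional fit relative to DMSO.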

Assay [8] can be described thus: APR_HepG2_p53Act_24hr: Apredica 24-hour HepG2 Assay for p53 Activation (AID 2282913).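 Note: p53 protein immunofluorescence averaged per cell in HepG2 with Hoechst nuclei.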 Conditions: high-content imaging, actives raise or lower the signal. In a few lines:
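Following 24 hr dosing of HepG2 at 0.39–200 uM, the cells undergo formaldehyde fixation, Triton permeabilization and multiplexed antibody labeling that includes p53 (Cy5). Signal from the imaging is referenced to DMSO solvent controls.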

Assay [9] is described as follows: APR_HepG2_CellCycleArrest_72hr: Apredica 72-hour HepG2 Assay for Cell Cycle Arrest (AID 2282914). The following applies: high-content imaging, actives raise or lower the signal. In a few lines: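 Using multiplexed high-content imaging, HepG2 nuclei stained with Hoechst 33342 (2 ug/mL) were analysed for DNA content after fixation and permeabilization. Treatment lasted 72 hr across 0.39–200 uM in duplicate with final DMSO 0.5% v/v; DMSO served as negative control.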

Assay [10] is described as follows: APR_HepG2_CellLoss_72hr: Apredica 72-hour HepG2 Assay for Cell Loss (AID 2282915). Conditions: high-content imaging. In outline:
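HepG2 cells exposed 72 h to compound at 0.39–200 uM (10 concentrations, duplicate) in 0.5% DMSO. Fixed with 3.7% formaldehyde and Hoechst 33342-stained. Imaged at 20x; nuclear count gives cell number, fitted bidirectionally versus DMSO.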

As to `Cc1cc(SC2=C(O)C[C@@](CCc3ccc(N)cc3)(C(C)C)OC2=O)c(C(C)(C)C)cc1CO`, the call in [1], in assay [2], in assay [3], in assay [4], in assay [5] and in assay [7] was inactive. For the same compound, the call in assay [8], in assay [9] and in assay [10] was inactive. In addition, in [6], the AC50 (as a rule, the concentration giving half of the maximal activity seen) is 0.0797 µM (active).
As to `S=c1[nH]c2ccccc2s1`, the compound was called inactive in assay [1], in assay [2], in assay [3], in assay [4], in [5] and in assay [7]. Also, the compound was classed as inactive in [8], in [9] and in assay [10]. Further, the AC50 in [6] was 86.5 µM (active).
On to `COC(=O)CCC(=O)OC`, for which the outcome in assay [1], in assay [2], in assay [3], in assay [4], in assay [5] and in [6] was inactive. Moreover, the call in [7], in [8], in assay [9] and in assay [10] was inactive.
For the compound `CC(C)c1cccc(C(C)C)c1NC(=O)NS(=O)(=O)c1cc(C(C)(C)O)co1`, the outcome in [1], in assay [2], in assay [3], in assay [4], in [5] and in [6] was inactive. Also, the outcome in assay [7], in assay [8], in assay [9] and in assay [10] was inactive.
As for `COc1ccc(C(=O)Nc2nc3ccccc3c(NCc3ccccc3)c2C#N)cc1`, the outcome in [1], in [2], in assay [4], in assay [5] and in [9] was inactive. The AC50 in assay [3] is 119 µM (active); in assay [6], 43.4 µM (active); in assay [7] it was 159 µM (active); in assay [8], 160 µM (active); in [10], 45.3 µM (active).
Turning to `CC(C)(O)c1ccc(CNC(=O)c2cccnc2Oc2ccc(F)cc2)cc1`, the call in [1], in assay [2], in [3], in assay [4], in assay [5] and in [6] was inactive. Besides, the compound was called inactive in [7], in [8], in assay [9] and in [10].
Regarding `CCCCc1nc2cccnc2n1Cc1ccc(-c2ccccc2-c2nnn[nH]2)cc1`, the result in [1], in [5] and in assay [9] was inactive. In addition, the concentration at half-maximal activity (AC50) in assay [2] is 51 µM (active); in assay [3] it was 32.6 µM (active); in [4], 35.7 µM (active); in assay [6], 23.1 µM (active); in [7], 28.1 µM (active); in [8], 31.1 µM (active). In addition, the concentration at half-maximal activity (AC50) in assay [10] was 65.2 µM (active).
Consider `CN(C)C(=O)NC1(c2ccccc2)CCN(CCC[C@]2(c3ccc(Cl)c(Cl)c3)CCCN(C(=O)c3ccccc3)C2)CC1`, for which the AC50 in assay [1] was 24.7 µM (active); in [3], 24.9 µM (active); in [4], 8.32 µM (active); in assay [5] it was 16.3 µM (active); in assay [7], 15.4 µM (active); in assay [8] it was 14.8 µM (active). In addition, the concentration at half-maximal activity (AC50) in assay [10] is 16 µM (active). Further, the compound was called inactive in assay [2], in assay [6] and in assay [9].
`CCCCCCCC(=O)OC`: the result in assay [1], in [2], in [3], in [4], in assay [5] and in assay [6] was inactive. For the same compound, the outcome in [7], in [8], in [9] and in assay [10] was inactive.
`CCCCCCCCCCCCCCCCO`: the result in assay [1], in assay [2], in [3], in assay [4], in [5] and in [6] was inactive. In addition, the outcome in assay [7], in [9] and in assay [10] was inactive.
As to `CC(=O)[C@@]1(O)CC[C@H]2[C@@H]3CCC4=CC(=O)CC[C@]4(C)[C@H]3CC[C@@]21C`, the call in assay [1], in [2], in [3], in [4], in assay [5] and in [6] was inactive. In addition, the compound was classed as inactive in assay [7], in assay [9] and in [10].
As to `Nc1nc(=S)c2[nH]cnc2[nH]1`, the outcome in assay [1], in assay [2], in [4], in assay [5], in assay [6] and in assay [7] was inactive. The AC50 is 21.4 µM (active) in assay [3], 63.2 µM (active) in assay [9] and 17.9 µM (active) in assay [10].
`Oc1ccccc1O`: the outcome in assay [1], in assay [2], in [4], in assay [5], in assay [6] and in assay [7] was inactive. The outcome in [8] was inactive. The half-maximal activity concentration (AC50) in assay [9] was 36.4 µM (active); in assay [10], 36.8 µM (active).
`NC=O`: the outcome in assay [1], in assay [2], in [3], in assay [4], in [5] and in assay [6] was inactive. Further, the compound was classed as inactive in assay [7], in [9] and in assay [10].
On to `Cc1occc(=O)c1O`, for which the outcome in assay [1], in assay [2], in [3], in assay [4], in assay [5] and in [6] was inactive. The outcome in assay [7], in [9] and in assay [10] was inactive.
As to `Cn1cnc2c1c(=O)[nH]c(=O)n2C`, the compound was classed as inactive in assay [1], in assay [2], in [3], in [4], in assay [5] and in [6]. In addition, the call in assay [7], in [9] and in [10] was inactive.
Regarding `CN(C)C(=O)NC1(c2ccccc2)CCN(CC[C@@]2(c3ccc(F)c(F)c3)CN(C(=O)c3ccccc3)CCO2)CC1`, the result in assay [1], in [2], in assay [4], in assay [6], in assay [8] and in assay [9] was inactive. The concentration at half-maximal activity (AC50) in [5] is 101 µM (active); in [7], 97.8 µM (active); in [10], 111 µM (active).
On to `CCCCCCCCCC[N+](C)(C)[O-]`, for which the call in assay [1], in [2], in assay [4], in assay [5], in assay [6] and in assay [7] was inactive. The compound was called inactive in [8] and in [9]. For the same compound, the AC50 in assay [10] was 140 µM (active).
For the compound `O=C(N[C@@H](c1ccccc1)[C@@H]1CCCCN1)c1cccc(C(F)(F)F)c1Cl`, the AC50 was 18.7 µM (active) in assay [1]; 17.4 µM (active) in [2]; 21.7 µM (active) in assay [3]; 11.4 µM (active) in assay [4]; 12.6 µM (active) in assay [5]; 12.6 µM (active) in assay [7]. For the same compound, the AC50 in assay [10] was 15.2 µM (active). In addition, the result in [6] and in assay [9] was inactive.
`CC(C)NCC(O)c1ccc(O)c(O)c1` (configuration not stated): the call in assay [1], in assay [2], in assay [3], in [4], in assay [5] and in [6] was inactive. The call in assay [7] and in assay [9] was inactive. Moreover, in assay [10], the AC50 was 91.3 µM (active).
Consider `CC(=O)O`, for which the half-maximal activity concentration (AC50) in assay [1] is 97 µM (active); in [3], 112 µM (active); in [5], 126 µM (active); in assay [9] it was 0.16 µM (active); in assay [10], 49.4 µM (active). The result in [2], in assay [4], in assay [6] and in [7] was inactive.
Consider `O=C(Oc1ccccc1)c1cccc(C(=O)Oc2ccccc2)c1`, for which the outcome in [1], in assay [2], in assay [3], in assay [4], in assay [5] and in assay [6] was inactive. Also, the result in [7] and in [9] was inactive. Further, in assay [10], the AC50 is 113 µM (active).
